Laboratory results: ChEMBL document CHEMBL1961873, “Compounds: GSK PKIS; Assays: Nanosyn kinase panel” (2012)
“And” between values parts separate entries of the source, which are not always exact repeats. Identical values can stand only once.

How the values were obtained:
[1] = target: CDK3/Cyclin E (Homo sapiens) (UniProt P24864+Q00526); conditions: at 1 µM;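 further: each figure is a mean percent inhibition of the CDK3/cyclin E complex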
[2] = target: Cyclin-dependent kinase 4 (Homo sapiens) (UniProt P11802); conditions: at 0.1 µM
Cyclin-dependent kinase 4 (Homo sapiens), sequence (P11802 whole entry): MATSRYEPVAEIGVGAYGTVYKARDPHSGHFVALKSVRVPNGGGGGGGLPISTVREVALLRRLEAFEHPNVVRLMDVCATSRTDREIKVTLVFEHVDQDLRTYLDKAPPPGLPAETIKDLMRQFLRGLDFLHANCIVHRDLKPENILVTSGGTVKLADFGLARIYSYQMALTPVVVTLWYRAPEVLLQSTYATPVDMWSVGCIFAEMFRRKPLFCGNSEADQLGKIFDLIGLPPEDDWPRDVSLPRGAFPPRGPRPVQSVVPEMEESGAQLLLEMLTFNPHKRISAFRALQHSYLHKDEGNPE

[3] = target: Cyclin-dependent kinase 4 (Homo sapiens) (UniProt P11802); conditions: at 1 µM
[4] = target: Cyclin-dependent kinase 5 (Homo sapiens) (UniProt Q00535); conditions: at 0.1 µM
Cyclin-dependent kinase 5 (Homo sapiens), sequence (Q00535 whole entry, looked up): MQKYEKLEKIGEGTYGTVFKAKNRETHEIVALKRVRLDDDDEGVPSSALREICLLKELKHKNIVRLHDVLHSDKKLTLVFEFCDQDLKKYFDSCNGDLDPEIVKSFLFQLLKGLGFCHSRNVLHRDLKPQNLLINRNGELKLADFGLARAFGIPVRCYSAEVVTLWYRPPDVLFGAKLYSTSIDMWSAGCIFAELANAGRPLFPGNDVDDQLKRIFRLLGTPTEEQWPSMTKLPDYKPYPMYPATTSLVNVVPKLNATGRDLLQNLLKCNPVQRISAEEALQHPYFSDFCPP

[5] = target: Cyclin-dependent kinase 5 (Homo sapiens) (UniProt Q00535); conditions: at 1 µM
[6] = target: Cyclin-dependent kinase 6 (Homo sapiens) (UniProt Q00534); conditions: at 0.1 µM
Cyclin-dependent kinase 6 (Homo sapiens), sequence (Q00534 whole entry): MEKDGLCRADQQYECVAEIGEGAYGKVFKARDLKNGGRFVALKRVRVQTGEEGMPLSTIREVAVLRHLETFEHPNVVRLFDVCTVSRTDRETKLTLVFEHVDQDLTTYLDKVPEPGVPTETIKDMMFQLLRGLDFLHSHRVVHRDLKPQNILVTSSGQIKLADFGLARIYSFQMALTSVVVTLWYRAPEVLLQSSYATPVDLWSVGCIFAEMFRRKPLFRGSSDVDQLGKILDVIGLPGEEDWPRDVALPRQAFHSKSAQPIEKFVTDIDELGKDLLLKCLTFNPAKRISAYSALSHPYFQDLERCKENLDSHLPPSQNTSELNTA

[7] = target: Cyclin-dependent kinase 6 (Homo sapiens) (UniProt Q00534); conditions: at 1 µM
[8] = target: Dual specificity protein kinase CLK2 (Homo sapiens) (UniProt P49760); conditions: at 0.1 µM
Dual specificity protein kinase CLK2 (Homo sapiens), sequence (P49760 whole entry, looked up): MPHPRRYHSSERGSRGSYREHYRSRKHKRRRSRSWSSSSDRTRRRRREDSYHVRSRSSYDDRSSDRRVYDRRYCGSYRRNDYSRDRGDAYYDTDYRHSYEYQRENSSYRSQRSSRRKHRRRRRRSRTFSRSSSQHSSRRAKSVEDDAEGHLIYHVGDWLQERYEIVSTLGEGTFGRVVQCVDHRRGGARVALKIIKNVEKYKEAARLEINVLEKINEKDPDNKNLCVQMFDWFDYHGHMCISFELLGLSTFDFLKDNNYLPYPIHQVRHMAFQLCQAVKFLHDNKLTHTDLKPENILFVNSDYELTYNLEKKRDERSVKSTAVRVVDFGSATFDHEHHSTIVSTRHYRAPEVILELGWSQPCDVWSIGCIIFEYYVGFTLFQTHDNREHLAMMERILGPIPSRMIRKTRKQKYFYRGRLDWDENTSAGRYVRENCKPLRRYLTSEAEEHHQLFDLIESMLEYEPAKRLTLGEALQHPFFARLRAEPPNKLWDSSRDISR

[9] = target: Dual specificity protein kinase CLK2 (Homo sapiens) (UniProt P49760); conditions: at 1 µM
[10] = target: Dual specificity protein kinase CLK3 (Homo sapiens) (UniProt P49761); conditions: at 0.1 µM
Dual specificity protein kinase CLK3 (Homo sapiens), sequence (P49761 whole entry, looked up): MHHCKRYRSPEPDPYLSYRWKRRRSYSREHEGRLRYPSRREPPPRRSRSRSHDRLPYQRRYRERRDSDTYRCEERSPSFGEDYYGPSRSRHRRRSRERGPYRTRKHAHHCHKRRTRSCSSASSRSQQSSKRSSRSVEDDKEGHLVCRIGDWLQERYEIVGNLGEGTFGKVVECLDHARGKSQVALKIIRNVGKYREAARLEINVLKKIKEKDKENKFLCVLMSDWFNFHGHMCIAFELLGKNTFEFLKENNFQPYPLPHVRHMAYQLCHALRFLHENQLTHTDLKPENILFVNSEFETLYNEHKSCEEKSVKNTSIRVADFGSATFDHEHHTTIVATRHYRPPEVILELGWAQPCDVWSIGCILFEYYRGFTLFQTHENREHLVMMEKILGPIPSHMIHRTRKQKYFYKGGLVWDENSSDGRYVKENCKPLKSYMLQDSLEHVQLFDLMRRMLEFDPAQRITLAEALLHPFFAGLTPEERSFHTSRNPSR

[11] = target: Dual specificity protein kinase CLK3 (Homo sapiens) (UniProt P49761); conditions: at 1 µM
[12] = target: Dual specificity tyrosine-phosphorylation-regulated kinase 1A (Homo sapiens) (UniProt Q13627); conditions: at 0.1 µM
[13] = target: Dual specificity tyrosine-phosphorylation-regulated kinase 1A (Homo sapiens) (UniProt Q13627); conditions: at 1 µM
[14] = target: Dual specificity tyrosine-phosphorylation-regulated kinase 1B (Homo sapiens) (UniProt Q9Y463); conditions: at 0.1 µM
Dual specificity tyrosine-phosphorylation-regulated kinase 1B (Homo sapiens), sequence (Q9Y463 whole entry, looked up): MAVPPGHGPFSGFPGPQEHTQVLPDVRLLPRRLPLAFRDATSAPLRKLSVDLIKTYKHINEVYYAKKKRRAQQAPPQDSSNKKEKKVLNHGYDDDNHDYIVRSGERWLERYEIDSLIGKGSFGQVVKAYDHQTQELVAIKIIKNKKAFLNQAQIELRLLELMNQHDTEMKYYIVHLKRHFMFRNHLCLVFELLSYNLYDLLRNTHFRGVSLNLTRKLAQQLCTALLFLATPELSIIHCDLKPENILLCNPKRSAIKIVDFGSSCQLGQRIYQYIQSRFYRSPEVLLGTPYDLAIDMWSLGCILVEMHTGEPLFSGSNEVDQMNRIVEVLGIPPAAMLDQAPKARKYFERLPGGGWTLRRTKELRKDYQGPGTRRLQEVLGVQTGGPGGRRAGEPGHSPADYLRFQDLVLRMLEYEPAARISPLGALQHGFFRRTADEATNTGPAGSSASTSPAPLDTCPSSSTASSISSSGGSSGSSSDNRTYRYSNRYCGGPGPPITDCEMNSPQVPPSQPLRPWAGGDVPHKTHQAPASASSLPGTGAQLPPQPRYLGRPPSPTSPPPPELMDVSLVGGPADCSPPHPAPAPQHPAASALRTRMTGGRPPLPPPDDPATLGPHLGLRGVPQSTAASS

[15] = target: Dual specificity tyrosine-phosphorylation-regulated kinase 1B (Homo sapiens) (UniProt Q9Y463); conditions: at 1 µM
[16] = target: T1, Dual specificity tyrosine-phosphorylation-regulated kinase 2 (Homo sapiens) (UniProt Q92630); conditions: at 0.1 µM
T1 sequence (whole entry): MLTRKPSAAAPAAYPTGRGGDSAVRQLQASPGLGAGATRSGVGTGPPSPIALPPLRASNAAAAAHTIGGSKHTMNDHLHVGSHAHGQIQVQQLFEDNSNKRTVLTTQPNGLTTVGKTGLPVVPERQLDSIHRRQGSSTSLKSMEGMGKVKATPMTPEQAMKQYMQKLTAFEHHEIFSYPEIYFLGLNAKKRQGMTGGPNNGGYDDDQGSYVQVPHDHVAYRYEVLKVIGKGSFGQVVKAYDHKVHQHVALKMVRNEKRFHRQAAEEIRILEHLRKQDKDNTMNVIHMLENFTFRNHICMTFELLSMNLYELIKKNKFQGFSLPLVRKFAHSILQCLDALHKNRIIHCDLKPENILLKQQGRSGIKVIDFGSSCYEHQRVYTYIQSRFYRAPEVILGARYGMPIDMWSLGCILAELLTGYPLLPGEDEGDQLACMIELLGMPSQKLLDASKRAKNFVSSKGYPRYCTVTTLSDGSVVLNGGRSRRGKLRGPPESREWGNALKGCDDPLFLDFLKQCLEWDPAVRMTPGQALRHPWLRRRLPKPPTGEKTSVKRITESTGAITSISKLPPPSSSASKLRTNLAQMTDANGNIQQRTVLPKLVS

[17] = target: T1, Dual specificity tyrosine-phosphorylation-regulated kinase 2 (Homo sapiens); conditions: at 1 µM
[18] = target: Glycogen synthase kinase-3 alpha (Homo sapiens) (UniProt P49840); conditions: at 0.1 µM
Glycogen synthase kinase-3 alpha (Homo sapiens), sequence (P49840 2-483 limits assumed): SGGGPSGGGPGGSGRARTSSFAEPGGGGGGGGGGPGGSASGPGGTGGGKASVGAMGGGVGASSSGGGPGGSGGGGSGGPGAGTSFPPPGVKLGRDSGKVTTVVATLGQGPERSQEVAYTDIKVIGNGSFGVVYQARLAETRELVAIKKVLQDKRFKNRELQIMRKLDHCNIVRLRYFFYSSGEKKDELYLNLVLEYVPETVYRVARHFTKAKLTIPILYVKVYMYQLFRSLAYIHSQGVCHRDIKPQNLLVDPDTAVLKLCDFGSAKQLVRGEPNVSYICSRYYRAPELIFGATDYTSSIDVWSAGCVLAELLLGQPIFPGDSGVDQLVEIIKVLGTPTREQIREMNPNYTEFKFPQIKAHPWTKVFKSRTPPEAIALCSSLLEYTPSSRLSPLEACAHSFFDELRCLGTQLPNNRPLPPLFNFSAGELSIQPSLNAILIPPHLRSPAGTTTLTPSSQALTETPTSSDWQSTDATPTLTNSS

[19] = target: Glycogen synthase kinase-3 alpha (Homo sapiens) (UniProt P49840); conditions: at 1 µM
[20] = target: Glycogen synthase kinase-3 beta (Homo sapiens) (UniProt P49841); conditions: at 0.1 µM;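 further: values are mean percent inhibition of GSK3B activity, from the GSK Published Kinase Inhibitor Set (PKIS) screening dataset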
Glycogen synthase kinase-3 beta (Homo sapiens), sequence (P49841 whole entry, looked up): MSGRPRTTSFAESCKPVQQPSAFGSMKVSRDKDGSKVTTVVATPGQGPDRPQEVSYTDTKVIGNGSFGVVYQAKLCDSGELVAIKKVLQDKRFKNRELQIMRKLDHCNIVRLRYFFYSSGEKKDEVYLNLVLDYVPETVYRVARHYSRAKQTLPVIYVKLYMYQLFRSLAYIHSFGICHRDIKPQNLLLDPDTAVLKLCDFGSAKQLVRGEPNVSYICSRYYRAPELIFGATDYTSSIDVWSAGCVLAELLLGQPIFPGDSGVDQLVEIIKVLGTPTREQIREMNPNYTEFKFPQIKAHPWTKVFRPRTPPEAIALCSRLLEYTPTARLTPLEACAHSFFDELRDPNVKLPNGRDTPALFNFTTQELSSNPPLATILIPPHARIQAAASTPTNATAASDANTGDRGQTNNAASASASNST

CDK3/Cyclin E (Homo sapiens), sequence (P24864 whole entry, looked up): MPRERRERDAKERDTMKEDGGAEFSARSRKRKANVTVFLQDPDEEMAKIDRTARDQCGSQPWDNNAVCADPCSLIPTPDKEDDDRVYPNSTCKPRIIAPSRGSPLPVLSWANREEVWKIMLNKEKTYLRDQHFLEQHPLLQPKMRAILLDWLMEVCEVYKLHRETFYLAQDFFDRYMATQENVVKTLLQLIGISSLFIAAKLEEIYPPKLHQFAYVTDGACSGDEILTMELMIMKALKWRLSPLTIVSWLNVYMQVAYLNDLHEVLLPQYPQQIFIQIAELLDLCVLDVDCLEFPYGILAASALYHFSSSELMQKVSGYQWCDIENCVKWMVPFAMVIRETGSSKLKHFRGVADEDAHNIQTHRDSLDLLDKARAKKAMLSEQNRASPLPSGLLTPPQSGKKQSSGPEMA
CDK3/Cyclin E (Homo sapiens), sequence (Q00526 whole entry, looked up): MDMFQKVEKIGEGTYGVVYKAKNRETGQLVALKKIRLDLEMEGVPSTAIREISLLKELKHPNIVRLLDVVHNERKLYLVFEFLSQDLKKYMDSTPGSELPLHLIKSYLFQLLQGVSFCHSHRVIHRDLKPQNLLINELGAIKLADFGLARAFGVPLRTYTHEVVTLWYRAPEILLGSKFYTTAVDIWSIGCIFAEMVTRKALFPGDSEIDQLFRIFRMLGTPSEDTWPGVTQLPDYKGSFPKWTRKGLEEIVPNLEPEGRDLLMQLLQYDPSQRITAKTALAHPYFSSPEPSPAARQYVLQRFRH

Compound | inhibition [1] | inhibition [2] | inhibition [3] | inhibition [4] | inhibition [5] | inhibition [6] | inhibition [7] | inhibition [8] | inhibition [9] | inhibition [10] | inhibition [11] | inhibition [12] | inhibition [13] | inhibition [14] | inhibition [15] | inhibition [16] | inhibition [17] | inhibition [18] | inhibition [19] | inhibition [20]
CC1(C)CC(n2cnc(-c3ccc(F)cc3)c2-c2ccnc(N)n2)CC(C)(C)N1 | -0.65% | 1.99% | 2.08% | 0.25% | 0.14% | -2.02% | 1.29% | 0.85% | 0.02% | 0.82% | 1.38% | 1.54% | 5.47% | 0.78% | 1.31% | 0.23% | -0.37% | 1.97% | 5.81% | 1.6%
O=C(O[C@H]1CN[C@H](C#Cc2cc3ncnc(Nc4ccc5c(cnn5Cc5ccccc5)c4)c3s2)C1)N1CCOCC1 | -1.05% | 0.36% | 3.2% | 2.53% | 3.35% | -1.23% | 0.26% | -1.51% | -0.74% | -0.96% | -0.49% | -4.04% | -3.74% | -1.09% | -0.85% | -0.74% | -3.59% | 1.95% | 3.19% | 1.44%
CS(=O)(=O)Nc1ccc(-c2ccc3c(NC(=O)C4CC4)n[nH]c3c2)cc1 | 6.25% | 2.19% | 6.78% | 0.45% | 1.18% | 7.5% | 36.3% | 0.87% | 3.05% | 1.51% | 4.08% | 1.29% | 6.04% | -0.26% | 2.94% | 2.37% | 2.73% | 2.08% | 7.33% | 1.51%
Cc1ccc(-c2cc3c(NC(=O)C4CC4)ncnc3o2)cc1 | -0.64% | 3.36% | 4.97% | 1.87% | 3.17% | 1.55% | 3.23% | -0.87% | 6.08% | 2.11% | 7.45% | 4.14% | 12.6% | 1.1% | 4.52% | 2.48% | 8.21% | 12.4% | 48.7% | 7.9%
COc1ccc(-c2nn3ncccc3c2-c2ccnc(Nc3ccc(F)c(F)c3)n2)cc1 | 0.42% | 0.25% | 1.71% | 0.48% | 1.15% | 5.13% | 3.48% | -1.03% | 0.41% | 2.08% | 3.23% | 2.77% | 4.84% | -0.82% | 1.01% | 2.83% | 3.6% | 3.2% | 4.32% | 3.16%
COc1cc(N2CCN(C(C)C)CC2)ccc1Nc1nc(Nc2cccc(F)c2C(=O)O)c2cc[nH]c2n1 | -1.26% | 2.63% | 2.75% | 1.71% | 2.09% | 5.01% | 4.74% | 5.61% | 41% | 3.73% | 7.82% | 5.55% | 23% | 5.54% | 32.6% | 2.88% | 4.2% | 5% | 6.33% | 3.95%
COc1c(C(N)=O)cc(-c2ccc(Cl)cc2)cc1-c1ccc(S(N)(=O)=O)cc1 | -0.77% | 3.98% | 3.06% | 0.65% | 0.17% | -0.9% | -0.36% | 3.22% | 5.16% | 0.71% | 0.31% | 3.11% | 4.97% | -0.92% | -0.01% | 3.75% | 8.4% | 1.76% | 2.57% | 0.69%
Nc1ncnc2occ(-c3ccc(NC(=O)Nc4cc(C(F)(F)F)ccc4F)cc3)c12 | 26.3% and 17% | 2.18% and -1.12% | 7.72% and 1.95% | 2.15% and 1.3% | 10.4% and 4.77% | 2.49% and -1.62% | 6.94% and -0.12% | -0.16% and 0.05% | 2.32% and 0.92% | -0.08% and 0.74% | 2.26% and 0.21% | 1.15% and 1.58% | 4.22% and 0.86% | 1.3% and 0.83% | 2.57% and 1.79% | 2.49% and -1.01% | 3.45% and -1.47% | 7.6% and 1.13% | 17.5% and 6.32% | 7.23% and 1.21%
CCS(=O)(=O)c1ccc(OC)c(Nc2ncc(-c3cccc(C(C)=O)c3)o2)c1 | 1.82% | 2.53% | 3.06% | 1.03% | 3.09% | 4.78% | 5.56% | 28.6% | 82.8% | 1.61% | 5.96% | 6.12% | 35.4% | 4.09% | 33.2% | 2.2% | 5.6% | 3.75% | 11.3% | 4.38%
N#Cc1cccc(Nc2ncc(-c3ccccc3)o2)c1 | 40.2% | 3.86% | 26.7% | 4.45% | 30.5% | 21.9% | 63% | 1.44% | 9.1% | 1.7% | 1.97% | 1.47% | 5.95% | -0.09% | 3.53% | 0.71% | 2.45% | 5.76% | 25.6% | 2.85%
COc1ccccc1-c1cc(/C=C2\C(=O)Nc3ncc(Br)cc32)cc(Br)c1O | 1.11% | 5.08% | 7.62% | 4.84% | 4.91% | 1.08% | 6.64% | 1.63% | 5.09% | 2.35% | 9.88% | 2.51% | 11.2% | 0.86% | 4.16% | 3.68% | 4.79% | 4.73% | 10% | 5.17%
CN1CCC(C(=O)Nc2n[nH]c3nc(-c4ccc(O)cc4)c(Br)cc23)CC1 | 56.1% and 53.4% | 48% and 51.8% | 76.6% and 78.3% | 0.17% and 1.86% | 13.3% and 11.5% | 36.9% and 34.2% | 76.5% and 74% | 2.03% and 1.85% | 3.04% and 2.87% | -1.53% and 0.88% | 3.67% and 4.52% | 9.4% and 10.2% | 43.4% and 51.8% | 29.6% and 27.7% | 66.8% and 67% | 6.68% and 6.28% | 33.7% and 34% | 78.2% and 80.5% | 83.2% and 81.7% | 
CN(C)CCNC(=O)Nc1ccc(N(C)c2ccnc(Nc3ccc(CS(C)(=O)=O)cc3)n2)cc1 | 0.2% | 3.81% | 4.81% | 0.85% | 2.57% | 0.28% | 4.3% | 0.9% | 3.79% | 2.16% | 2.89% | 2.86% | 5.24% | 1.37% | 1.57% | 2.66% | 4.33% | 1.56% | 4.32% | 0.61%
CS(=O)(=O)Nc1ccc(-c2cc(-c3ccccc3)cc(C(N)=O)c2N)cc1 | -1.91% | 0.62% | 1.63% | 0.11% | 0.2% | -0.52% | -0.55% | 0.11% | 2.34% | 0.2% | -0.57% | 0.57% | 4.13% | 0.32% | 1.12% | 0.61% | 2.18% | 1.48% | 3.56% | 0.94%
